Results taken from PubChem BioAssay AID1159580 (chemical genetic matrix, 2015).
Values joined by “and” are separate entries in the source; they are usually repeats but may differ in a detail not shown here. Identical values can stand only once. Hit rate of the full screen: of about 5,500 compounds, about 2,000 (36%) were called active. About 18% were inconclusive and are not listed. Rule as the data show it: active = normalized growth mostly below about 0.91 (no sharp cut-off); inconclusive = no clear call, values can overlap the other calls; inactive = mostly above about 0.92. The list shows a part of the results.

Assay: chemical genetic growth profiling, strain panel (AID 1159580);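 also: tested at 20 µM; growth read once vehicle control cultures reached saturation at 30 °C; 1 = growth at the plate median or of vehicle wells; lower values mean less growth of the strain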
Settings: S. cerevisiae deletion strains, growth OD
[1] = locus YAL013W, strain DEP1, active compounds read low
[2] = locus YGR078C, strain PAC10, active compounds read low
[3] = locus YJR075W, strain HOC1, active compounds read low
[4] = locus YMR307W, strain GAS1, active compounds read low
[5] = locus YPL055C, strain LGE1, active compounds read low
[6] = locus YPL241C, strain CIN2, active compounds read low
[7] = locus YAL040C, strain CLN3, active compounds read low
[8] = locus YDR363W, strain ESC2, active compounds read low
[9] = locus YER002W, strain NOP16, active compounds read low
[10] = locus YNL153C, strain GIM3, active compounds read low
[11] = locus YNL175C, strain NOP13, active compounds read low
[12] = locus YNL197C, strain WHI3, active compounds read low
[13] = locus YNL224C, strain SQS1, active compounds read low
[14] = locus YOR083W, strain WHI5 (second series), active compounds read low

Measured: normalized growth

CC1(C)O[C@@H]2CC3C4C[C@H](F)C5=CC(=O)C=C[C@]5(C)[C@@]4(F)[C@@H](O)C[C@]3(C)[C@]2(C(=O)CO)O1 (stereo not given in full)
inactive: [1] 1 | locus YAL021C, strain ccr4, active compounds read low 1.01 | locus YAL026C, strain drs2, active compounds read low 1 | locus YAL030W, strain snc1, active compounds read low 1.01 | locus YBL061C, strain skt5, active compounds read low 1.01 | locus YBR009C, strain hhf1, active compounds read low 1.01 | locus YBR021W, strain FUR4, active compounds read low 0.995 | locus YBR023C, strain chs3, active compounds read low 1.03 | locus YBR171W, strain sec66, active compounds read low 1.02 | locus YBR229C, strain ROT2, active compounds read low 0.999 | locus YBR231C, strain swc5, active compounds read low 1.01 | locus YBR279W, strain paf1, active compounds read low 1.05 | locus YCL011C, strain gbp2, active compounds read low 1.03 | locus YCL016C, strain dcc1, active compounds read low 1.02 | locus YCL029C, strain bik1, active compounds read low 1.01 | locus YCL061C, strain MRC1, active compounds read low 1.03 | locus YCL069W, strain vba3, active compounds read low 1.02 | locus YCR088W, strain abp1, active compounds read low 1.01 | locus YDL005C, strain med2, active compounds read low 1.02 | locus YDL035C, strain GPR1, active compounds read low 0.982 | locus YDL040C, strain nat1, active compounds read low 1.01 | locus YDL074C, strain BRE1, active compounds read low 1 | locus YDL101C, strain DUN1, active compounds read low 1.01 | locus YDL185W, strain tfp1, active compounds read low 1.01 | locus YDL192W, strain arf1, active compounds read low 1.01 | locus YDR001C, strain nth1, active compounds read low 1.02 | locus YDR069C, strain doa4, active compounds read low 1 | locus YDR101C, strain arx1, active compounds read low 0.988 | locus YDR137W, strain rgp1, active compounds read low 1.02 | locus YDR159W, strain sac3, active compounds read low 0.973 | locus YDR162C, strain NBP2, active compounds read low 0.993 | locus YDR195W, strain ref2 1.01 | locus YDR297W, strain sur2, active compounds read low 1.01 | locus YDR318W, strain mcm21, active compounds read low 1.02 | locus YDR334W, strain swr1, active compounds read low 1.01 | locus YDR335W, strain msn5, active compounds read low 1.02 | locus YDR388W, active compounds read low 1.01 | locus YDR392W, strain spt3, active compounds read low 0.975 | locus YDR502C, strain sam2, active compounds read low 1.01 | locus YEL003W, strain gim4, active compounds read low 1 | locus YEL037C, strain rad23, active compounds read low 1.01 | locus YEL061C, strain CIN8 (second series), active compounds read low 1.02 | locus YEL061C, strain CIN8, active compounds read low 0.992 | locus YER015W, strain faa2, active compounds read low 1.01 | locus YER016W, strain bim1, active compounds read low 1.01 | locus YER110C, active compounds read low 1.02 | locus YER111C, strain swi4, active compounds read low 1.01 | locus YER155C, strain BEM2 (second series), active compounds read low 1.02 | locus YER155C, strain BEM2, active compounds read low 0.997 | locus YER167W, strain BCK2, active compounds read low 1 | locus YFR010W, strain ubp6, active compounds read low 1.01 | locus YGL078C, strain dbp3, active compounds read low 1.02 | locus YGL086W, strain mad1, active compounds read low 0.992 | locus YGL167C, strain pmr1, active compounds read low 1.01 | locus YGL173C, strain kem1, active compounds read low 1.01 | locus YGL227W, strain vid30, active compounds read low 1.02 | locus YGL240W, strain doc1, active compounds read low 0.997 | locus YGL248W, strain PDE1, active compounds read low 1.01 | locus YGL253W, strain hxk2, active compounds read low 1.01 | [2] 0.994 | locus YGR135W, strain pre9, active compounds read low 1.07 | locus YGR252W, strain gcn5, active compounds read low 1.07 | locus YHR013C, strain ard1, active compounds read low 1.05 | locus YHR027C, strain rpn1, active compounds read low 1.01 | locus YHR030C, strain SLT2, active compounds read low 0.99 and 0.972 | locus YHR079C, strain IRE1 (second series), active compounds read low 1.01 | locus YHR079C, strain IRE1, active compounds read low 0.969 | locus YHR094C, strain hxt1, active compounds read low 1.02 | locus YHR129C, strain ARP1, active compounds read low 0.997 | locus YHR142W, strain chs7, active compounds read low 1.03 | locus YHR200W, strain rpn10, active compounds read low 1.02 | locus YIL066C, strain RNR3, active compounds read low 0.993 | locus YIL073C, strain SPO22, active compounds read low 1.02 | locus YIL125W, strain kgd1, active compounds read low 1.01 | locus YIR030C, strain dcg1, active compounds read low 1.02 | locus YJL092W, strain hpr5, active compounds read low 1.02 | locus YJL095W, strain BCK1 (second series), active compounds read low 1.02 | locus YJL095W, strain BCK1, active compounds read low 1.01 and 0.978 | locus YJL115W, strain asf1, active compounds read low 1.01 | locus YJL129C, strain trk1, active compounds read low 1.02 | locus YJL134W, strain LCB3, active compounds read low 1 | locus YJL154C, strain vps35, active compounds read low 1.01 | locus YJL164C, strain tpk1, active compounds read low 1.01 | locus YJL166W, strain qcr8, active compounds read low 1.03 | locus YJL168C, strain set2, active compounds read low 1.02 | locus YJL187C, strain SWE1 (second series), active compounds read low 0.999 | locus YJL187C, strain SWE1, active compounds read low 1.01 | locus YJR043C, strain POL32, active compounds read low 0.988 | locus YJR066W, strain TOR1, active compounds read low 0.952 | [3] 0.994 | locus YKL009W, strain mrt4, active compounds read low 0.996 | locus YKL068W, active compounds read low 1.01 | locus YKL085W, strain MDH1 (second series), active compounds read low 1.01 | locus YKL085W, strain MDH1, active compounds read low 1.01 | locus YKL160W, strain elf1, active compounds read low 1.03 | locus YKL190W, strain CNB1, active compounds read low 0.994 | locus YKR001C, strain vps1, active compounds read low 1 | locus YKR026C, strain gcn3, active compounds read low 1.01 | locus YKR091W, strain srl3, active compounds read low 1.01 | locus YLL001W, strain dnm1, active compounds read low 1.01 | locus YLL026W, active compounds read low 1.01 | locus YLL041C, strain sdh2, active compounds read low 1.01 | locus YLR027C, strain aat2, active compounds read low 1.01 | locus YLR039C, strain RIC1, active compounds read low 1.05 | locus YLR058C, strain SHM2, active compounds read low 1.01 | locus YLR102C, strain apc9, active compounds read low 1.02 | locus YLR113W, strain HOG1, active compounds read low 0.994 | locus YLR221C, strain rsa3, active compounds read low 1.02 | locus YLR258W, strain gsy2, active compounds read low 1.01 | locus YLR262C, strain YPT6 (second series), active compounds read low 1.04 | locus YLR262C, strain YPT6, active compounds read low 0.968 | locus YLR268W, strain sec22, active compounds read low 1.01 | locus YLR320W, strain mms22, active compounds read low 1.04 | locus YLR330W, strain CHS5, active compounds read low 1 | locus YLR342W, strain FKS1 (second series), active compounds read low 1.01 | locus YLR342W, strain FKS1, active compounds read low 1.02 | locus YLR357W, strain rsc2, active compounds read low 1.01 | locus YLR370C, strain arc18, active compounds read low 1.01 | locus YLR371W, strain rom2, active compounds read low 1.01 | locus YLR384C, strain iki3, active compounds read low 1.02 | locus YLR418C, strain cdc73, active compounds read low 1.03 | locus YML016C, strain PPZ1, active compounds read low 0.998 | locus YML032C, strain rad52, active compounds read low 1.01 | locus YML120C, strain ndi1, active compounds read low 1.03 | locus YML124C, strain tub3, active compounds read low 1.01 | locus YMR058W, strain fet3, active compounds read low 1.01 | locus YMR078C, strain ctf18, active compounds read low 1.01 | locus YMR125W, strain sto1, active compounds read low 1.03 | locus YMR129W, active compounds read low 1.01 | locus YMR205C, strain PFK2, active compounds read low 1.01 | locus YMR223W, strain ubp8, active compounds read low 1.04 | locus YMR231W, strain pep5, active compounds read low 1.01 | [4] 0.967 | locus YNL067W, strain RPL9B, active compounds read low 0.993 | locus YNL071W, strain lat1, active compounds read low 1.02 | locus YNL128W, strain TEP1, active compounds read low 1.01 | locus YNL183C, strain NPR1, active compounds read low 0.975 | locus YNL209W, strain ssb2, active compounds read low 1.02 | locus YNL233W, strain BNI4, active compounds read low 1 | locus YNL248C, strain rpa49, active compounds read low 1.01 | locus YNL250W, strain rad50, active compounds read low 1.05 | locus YNL271C, strain bni1, active compounds read low 1.02 | locus YNL298W, strain CLA4, active compounds read low 1.01 | locus YNL307C, strain MCK1, active compounds read low 1.03 | locus YNL322C, strain KRE1 (second series), active compounds read low 1.03 | locus YNR049C, strain mso1, active compounds read low 1 | locus YNR052C, strain pop2, active compounds read low 1.01 | locus YOL012C, strain htz1 0.765 | locus YOL147C, strain pex11, active compounds read low 1.02 | locus YOR001W, strain rrp6, active compounds read low 0.98 | locus YOR061W, strain CKA2, active compounds read low 1.01 | locus YOR069W, strain VPS5, active compounds read low 1 | locus YOR070C, strain gyp1, active compounds read low 1.03 | locus YOR080W, strain dia2, active compounds read low 1.02 | locus YOR083W, strain WHI5, active compounds read low 1.04 | locus YOR106W, strain vam3, active compounds read low 1.04 | locus YOR136W, strain idh2, active compounds read low 1.01 | locus YOR144C, strain elg1, active compounds read low 1.01 | locus YOR184W, strain ser1, active compounds read low 1.02 | locus YOR231W, strain MKK1, active compounds read low 0.986 | locus YOR265W, strain rbl2, active compounds read low 1.01 | locus YOR270C, strain vph1, active compounds read low 1.04 | locus YOR290C, strain snf2, active compounds read low 0.985 | locus YOR316C, strain cot1, active compounds read low 1.01 | locus YPL051W, strain arl3, active compounds read low 1.01 | [5] 0.996 | locus YPL078C, strain atp4, active compounds read low 1.02 | locus YPL106C, strain sse1, active compounds read low 1.01 | locus YPL240C, strain hsp82, active compounds read low 1.01 | [6] 1 | locus YPL256C, strain CLN2, active compounds read low 0.987 | locus YPR119W, strain clb2, active compounds read low 1.02 | locus YPR141C, strain kar3, active compounds read low 1.01 | locus YPR163C, strain tif3, active compounds read low 1.02 | locus YPR167C, strain met16, active compounds read low 1.01 | strain wtn01, active compounds read low 1.01

N=c1ccn2c(n1)OC1C(O)[C@@H](CO)O[C@H]12 (stereo not given in full)
inactive: [1] 0.99 | [7] 1 | [8] 0.986 | [9] 1.01 | [10] 1.02 | [11] 1 | [12] 1 | [13] 1.03 | locus YNL322C, strain KRE1, active compounds read low 1 | [14] 1.03

CC(N)Cc1c[nH]c2ccc(OCc3cccs3)cc12 (stereo not given)
inactive: [1] 1 | [7] 1.02 | [8] 0.984 | [9] 1.02 | [2] 1.01 | [3] 1 | [4] 1.02 | [10] 1.02 | [11] 0.986 | [12] 1.01 | [13] 1.01 | [14] 0.981 | [5] 1 | [6] 1.01
